Results filed as inconclusive are left out. Entries that show only a call come without a potency. Calls of active or inactive are those of the source. The call rests on the fitted dose curve. Where a SMILES comes first, the peptide text is derived from it.

This test is described as follows: A High-Content qHTS Against Drug Library for the Identification of Small Molecules that Inhibit DYT1 Early Onset Primary Dystonia-Associated Cell Pathology (AID 1645839). As to conditions: HEK293 Flp-In EGFP-delE TorsinA, punctate imaging, 48 h; series mostly up to 46.1 µM. The text has this: Nicole Calakos M.D., Ph.D.
Duke University School of Medicine, Durham, NC
In DYT1 dystonia due to delGAG in the TOR1A gene, there is a robust and widely replicated finding of TorsinA protein mislocalization caused when the mutant protein is in excess of the wildtype protein (1-7). Stable HEK293 cell lines were created that replicate this phenomenon. Inducible expression of an EGFP-hu delE TorsinA encoding cDNA causes pronounced punctate cellular distribution. […] This phenotypic difference in EGFP-huTorsinA fusion protein distribution serves as an indicator of cell pathology. […] RNAi screen results with the assay were validated in DYT1 patient cell phenotypes, intersected with a known dystonia gene, and led to discovery of new human genetic dystonia associations.
The bioassay described herein is a high-content image screen with two readouts. The "%pathology" readout is the primary qHTS data channel, while the "cellcount" is the counterscreen qHTS channel. Desired active compounds are those that show inhibition in %pathology channel but no activity or minimal toxicity in cellcount readout.
1. Kustedjo, K., Bracey, M.H., and Cravatt, B.F. (2000). […] J. Biol. Chem. 275, 27933 - 27939.
2. Bragg, D.C., Kaufman, C.A., Kock, N., and Breakefield, X.O. (2004). Inhibition of N-linked glycosylation prevents inclusion formation by the dystonia-related mutant form of torsinA. Mol. Cell. Neurosci. 27, 417 - 426.
3. Gonzalez-Alegre, P., and Paulson, H.L. (2004). Aberrant Cellular Behavior of Mutant TorsinA Implicates Nuclear Envelope Dysfunction in DYT1 Dystonia. J. Neurosci. 24, 2593 - 2601.
4. Goodchild, R.E., and Dauer, W.T. (2004). Mislocalization to the nuclear envelope: an effect of the dystonia-causing torsinA mutation. Proc. Natl. Acad. Sci. U. S. A. 101, 847 - 852.
5. Kock, N., Allchorne, A.J., Sena-Esteves, M., Woolf, C.J., and Breakefield, X.O. (2006). RNAi blocks DYT1 mutant torsinA inclusions in neurons. Neurosci. Lett. 395, 201 - 205.
6. Hewett, J.W., Nery, F.C., Niland, B., Ge, P., Tan, P., Hadwiger, P., Tannous, B.A., Sah, D.W.Y., and Breakefield, X.O. (2008). siRNA knock-down of mutant torsinA restores processing through secretory pathway in DYT1 dystonia cells. Hum. Mol. Genet. 17, 1436 - 1445.
7. Calakos, N., Patel, V.D., Gottron, M., Wang, G., Tran-Viet, K.N., Brewington, D., Beyer, J.L., Steffens, D.C., Krishnan, R.R., and Zuchner, S. (2010). Functional evidence implicating a novel TOR1A mutation in idiopathic, late-onset focal dystonia. J. Med. Genet. 47, 646 - 650.
8. Rittiner* JE, Caffall* ZF, Hernandez-Martinez R, Sanderson SM, Pearson JL, Tsukayama KK, Liu AY, Xiao C, Tracy S, Shipman MK, Hickey P, Johnson J, Scott B, Stacy M, Saunders-Pullman R, Bressman S, Simonyan K, Sharma N, Ozelius LJ, Cirulli ET, Calakos N. Functional Genomic Analyses of Mendelian and Sporadic Disease Identify Impaired eIF2alpha Signaling as a Generalizable Mechanism for Dystonia. Neuron. 2016 Dec 21;92(6):1238-1251. doi: 10.1016/j.neuron.2016.11.012. Epub 2016 Dec 8. PMID: 27939583; PMCID: PMC5320521.
High-content, High-throughput Drug Screening Assay
The TorsinA mislocalization assay was modified from the previously published assay to accommodate compound testing in 1536 well format.1 Briefly, Flp-In T-REx 293 cells from Invitrogen in which a single copy of a cDNA is recombined into a specific genomic locus was used to create tetracycline-inducible expression of cDNA encoding either EGFP-hTOR1A (WT) or EGFP-delE hTOR1A (DYT1). WT and DYT1 cells were diluted to a concentration of 2 x 10^5 cells/mL in reduced serum media (DMEM High Glucose containing 1% tetracycline-tested FBS, 2 mM L-Glutamine, and 1% Penicillin/Streptomycin). 4 µl of WT cells and 4 µl of DTY1 cells were added to column 1 and columns 2-48, respectively, of a poly-D-lysine-coated, low base, black, clear bottom 1536 well plate (Corning, Corning, NY) using the BioRAPTR FRD Microfluidic Workstation (Beckman Coulter, Indianapolis, IN). The final cell number was 800 cells/well. […]
A general note: Quantitative high-throughput screening tests each substance at several concentrations.
As to `CC(COc1ccccc1)NN` (stereo not given), the Potency result is “inactive”. As for `CC(=O)OCC(=O)Nc1cc(C#N)cc(NC(=O)COC(C)=O)c1Cl`, the entry is “inactive”.

`CCCCC(O)/C=C(C)/C=C/C=C/C(=O)N1CCCC1=O` (stereo not given): the Potency entry is “inactive”. The result for `O=C(CCCCC(=O)Nc1c(I)cc(I)c(C(=O)O)c1I)Nc1c(I)cc(I)c(C(=O)O)c1I` reads “inactive”; that for `O=C(O)[C@H](O)[C@@H](O)[C@H](O[C@@H]1O[C@H](CO)[C@H](O)[C@H](O)[C@H]1O)[C@H](O)CO`, “inactive”; that for `CCC(=O)O[C@H]1[C@H](O[C@@H]2[C@@H](C)[C@H](O[C@H]3C[C@@](C)(OC)[C@@H](O)[C@H](C)O3)[C@@H](C)C(=O)O[C@H](CC)[C@@](C)(O)[C@H](O)[C@@H](C)C(=O)[C@H](C)C[C@@]2(C)O)O[C@H](C)C[C@@H]1N(C)C`, “inactive”. Regarding `CCOC(=O)c1ccc(NC(=O)CN2CCCCC2)cc1`, the Potency result is “inactive”. The result for `O=C1Cc2cc(Cl)ccc2N1` reads “inactive”. As for `COC(=O)c1ccc(NC(C)=O)cc1OC`, the entry is “inactive”; as for `Cc1ccc(C(=O)C(=O)O)cc1C`, “inactive”. In the case of `O=C(O)c1ccccc1Nc1cc(Cl)ccc1C(=O)O`, the Potency result was “inactive”. The result for `CCCOc1ccc2c(c1)CC[C@@H]1[C@@H]2CC[C@]2(C)C(OC)CC[C@@H]12` (stereo not given in full) reads “inactive”. As for `O=C(OCC(O)CO)c1ccccc1Nc1ccnc2c(C(F)(F)F)cccc12` (stereo not given), the entry is “inactive”; as for `CC(=O)c1ccc(O)c(C(N)=O)c1`, “inactive”. For `Nc1nc(=O)n([C@@H]2O[C@H](CO)[C@@H](O)[C@@H]2F)cc1I`, the Potency entry was “inactive”. The result for `CCCCN(CCCC)C(C(N)=O)c1ccc(OC)cc1` (stereo not given) reads “inactive”; that for `CO/N=C(/C(=O)N[C@@H]1C(=O)N2C(C(=O)[O-])=C(C[n+]3ccn4ncccc43)CS[C@H]12)c1nsc(N)n1`, “inactive”. `CCN(CC)CC(=O)OCC(=O)[C@@]1(O)CC[C@H]2[C@@H]3CCC4=CC(=O)CC[C@]4(C)[C@H]3[C@@H](O)C[C@@]21C`: the Potency result was “inactive”. Take `Cc1c(N)cccc1C(F)(F)F`: the Potency entry is “inactive”. As for `CCOC(=O)c1ccc(OCCN2C[C@H](O)[C@@H](O)[C@H](O)[C@H]2CO)cc1`, the entry is “inactive”; as for `NS(=O)(=O)c1cc(C(=O)NN2C[C@H]3[C@H]4CCC(C4)[C@H]3C2)ccc1Cl`, “inactive”; as for `O=C(NN1CCCC1)NS(=O)(=O)c1ccc(Cl)cc1`, “inactive”.

On to `COC(=O)CCCCC(CCSS/C(CCO)=C(\C)N(C=O)Cc1cnc(C)nc1N)SC(C)=O` (stereo not given), for which the Potency entry was “inactive”. In the case of `CCc1cc(S(=O)(=O)O)c2cc(C(C)C)cccc1-2`, the Potency entry is “inactive”. As for `N#Cc1cc(NC(=O)C(=O)O)c(Cl)c(NC(=O)C(=O)O)c1`, the entry is “inactive”; as for `COc1cc(C=O)ccc1O`, “inactive”; as for `C=CC[N+]1([C@H]2C[C@H]3[C@@H]4CC[C@H]5C[C@H](OC(C)=O)[C@@H](N6CCCCC6)C[C@]5(C)[C@H]4CC[C@]3(C)[C@H]2OC(=O)CC)CCCCC1`, “inactive”. The result for `CC[N+]1(CC)CCC(=C(c2ccccc2)c2ccccc2)C1C` (stereo not given) reads “inactive”.

For the compound `CC1c2ccccc2CN1NC(=O)c1ccc(Cl)c(S(N)(=O)=O)c1` (stereo not given), the Potency result is “inactive”. As for `CC(C)C[C@H](NC(=O)CNC(=O)[C@H](Cc1ccc(O)cc1)NC(=O)[C@H](CO)NC(=O)[C@H](Cc1c[nH]c2ccccc12)NC(=O)[C@H](Cc1cnc[nH]1)NC(=O)[C@@H]1CCC(=O)N1)C(=O)N[C@@H](CCCN=C(N)N)C(=O)N1CCC[C@H]1C(=O)NCC(N)=O` (stereo in doubt), the entry is “inactive”; as for `O=C(O)C(=O)Nc1cccc(-c2nn[nH]n2)c1`, “inactive”. Turning to `Cc1ccc(O)cc1`, the Potency entry was “inactive”.

In the case of `c1ccc2occc2c1`, the Potency entry was “inactive”.

On to `CC(=O)N[C@@H](CO)C(=O)N[C@@H](CC(=O)O)C(=O)N[C@@H](CCCCN)C(=O)N1CCC[C@H]1C(=O)O` (Ac-SDKP-OH), for which the Potency result was “inactive”.

As to `N#CSCC(=O)O`, the Potency entry was “inactive”.

As for `O=P(O)(O)OCC(O)CO` (stereo not given), the Potency result is “inactive”.

With `O=C1Nc2cc(Cl)ccc2Oc2ccccc21`, the Potency result was “inactive”.

On to `O=C(NO)c1ccccc1`, for which the Potency entry was “inactive”. For `c1ccc2c(c1)CCc1ccccc1N2`, the Potency result is “inactive”. For the compound `Cc1ccc(/C=N/n2c(-c3ccccc3)csc2=S)cc1`, the Potency result was “inactive”.

For the origin of these results see PubChem BioAssay (NCATS).
